Screening data: PubChem, several laboratories
Mcl1 Noxa PPI – Mcl-1/Noxa interaction inhibition | Q07820 | inhibition, % at 21.7 µM | actives 1.5% (n = 220,000) | AID 1022 | TR-FRET Mcl-1/Noxa peptide binding, 2 h;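 active = compounds that cut the protein-peptide binding signal by more than 50% relative to plate controls in a single-dose test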;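 also: His-tagged Mcl-1 with rhodamine Noxa BH3 peptide and terbium anti-His antibody; 0% = Mcl-1 plus Noxa peptide wells and 100% = peptide-only wells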
Target sequence (Q07820 whole entry, looked up): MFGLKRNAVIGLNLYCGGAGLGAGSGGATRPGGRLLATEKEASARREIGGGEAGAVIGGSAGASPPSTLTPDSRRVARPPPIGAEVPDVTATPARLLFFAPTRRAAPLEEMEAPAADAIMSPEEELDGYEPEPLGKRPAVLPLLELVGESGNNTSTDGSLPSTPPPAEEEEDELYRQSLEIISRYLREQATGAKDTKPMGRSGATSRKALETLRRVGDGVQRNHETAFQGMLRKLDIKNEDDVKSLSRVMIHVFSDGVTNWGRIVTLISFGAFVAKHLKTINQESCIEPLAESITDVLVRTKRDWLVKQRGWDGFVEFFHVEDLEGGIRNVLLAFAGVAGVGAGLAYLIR
MCL1 BIM primary – MCL1-BIM-BH3 interaction inhibition (human). Q07820. GST-MCL1 / FITC-Bim-BH3 fluorescence polarization. inhibition, % at 10.9 µM. actives 0.68% (n = 320,000). AID 2057;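 active = inhibition above the mean inhibition of all tested compounds plus 3 SD, set per campaign, cut at about 40% in these data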;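 also: 0% = DMSO wells and 100% = unlabeled Bim-BH3 peptide control; higher means more loss of mP so more displacement of Bim peptide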
Mcl-1 Bim block – human Bim-Mcl-1 interaction inhibition; Bead-based flow cytometry, Bim peptide-Mcl-1 binding; actives 0.1% (n = 190,000); Q07820; inhibition, % at 10 µM; in the data active = inhibition above about 40%;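 also: 0% = no compound tracer wells and 100% = peptide blocker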
Mcl1 Bid PPI – disrupts binding of human Mcl-1 to Bid peptide; Q07820; TR-FRET Mcl-1/Bid-Dy647 peptide binding, 1536-well; inhibition, % at 21.7 µM; actives 0.97% (n = 220,000);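 active = compounds that cut the binding signal by more than half at the single screening dose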;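 also: His-tagged Mcl-1 with europium anti-His antibody binding Bid BH3 peptide; 0% = Mcl-1 plus peptide wells and 100% = peptide-only wells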
* hit, by the source's call; nt = no result given. Compounds with a hit are over-represented: about 2% of the library has one in this group of screens.

SMILES	Mcl1 Noxa PPI	MCL1 BIM primary	Mcl-1 Bim block	Mcl1 Bid PPI
CN1CCc2c(sc(NC(=O)c3ccc(S(=O)(=O)N4CCc5ccccc54)cc3)c2C(N)=O)C1	51.8*	-26.8	nt	28.4
CCC(=O)NC1=C(Cl)C(=O)C(NC(=O)CC)=C(Cl)C1=O	92.2*	nt	nt	-183.9
CC(C)(C)OC(=O)N1C[C@H](O)C[C@H]1C(=O)OCC(=O)c1ccc([N+](=O)[O-])cc1	nt	1.6	nt	nt
Cc1cc(C)cc(C(=O)OCC(=O)N2CCCCCC2)c1	nt	-6.8	nt	nt
Cc1nc2ccccc2[nH]c1=O	12.3	7.9	nt	59.3*
CC(C)(O)C#Cc1ccc(C(=O)NC2CCCCC2)s1	5.0	-5.5	-1.0	-43.5
O=C(Nc1cccc(-c2cccc(F)c2)c1)C1CCN(C2CCOCC2)CC1	nt	0.3	nt	nt
COCCn1cnc2c(c1=O)c1nc3ccccc3nc1n2/N=C/c1ccco1	-15.2	10.6	nt	-17.6
CCCCOC(=O)Nc1ccc(N(C)C)cc1	74.7*	7.5	1.0	-48.3
CCN(CC)c1ccc(NC(=O)c2cccc(C)c2OC)c(C)c1	62.2*	-5.2	2.0	-21.4
CCN(C(=O)CN1CCN(C)CC1)c1cccc2ccccc12	23.1	-5.2	9.0	56.5*
COc1ccc(-c2cc(C(=O)Nc3ccc(O)cc3)c3ccccc3n2)cc1OC	31.5	8.5	nt	54.3*
N#Cc1ccc(NC(=O)Cn2cnc(S(=O)(=O)N3CCCC3)c2)cc1	nt	-5.6	nt	nt
CCOc1ccc(C(C)=O)cc1Cn1c(=O)oc2ccccc21	nt	-8.9	nt	nt
N#Cc1cc(NC(=O)c2ccc(F)cc2)c(=O)n2c1[nH]c1ccccc12	60.8*	-7.4	2.0	-32.7
Cc1ccc2nc3sc(C(=O)Nc4c(C)[nH]c(=O)[nH]c4=O)c(N)c3cc2c1	56.4*	9.5	-1.0	-37.4
COc1ccccc1NS(=O)(=O)c1cccc(C(=O)N2CCN(Cc3ccc4c(c3)OCO4)CC2)c1	nt	0.5	nt	nt
CC(C)NC(=O)c1cc2cc([N+](=O)[O-])ccc2s1	-3.5	0.1	-4.0	5.2
O=C(OCc1cccc(F)c1)c1ccc2c(=O)n3c(nc2c1)CCC3	-3.3	-14.5	nt	61.3*
CCOC(=O)C1=C(CSc2nc(C)cc(C)c2C#N)OC(N)=C(C#N)C1c1ccccc1 (stereo unspecified)	11.5	-1.2	-4.0	-13.7
FC(F)(F)c1cccc(CN2CCCCCC2)c1	20.9	7.2	1.0	51.5*
N#CC1=C(N)N(c2ccccc2)C(c2ccccc2)C1(C#N)C#N (stereo unspecified)	nt	4.0	2.0	nt
Oc1ccc(Br)cc1-c1cc(-c2ccco2)[nH]n1	63.9*	-9.9	-3.0	2.5
O[C@@H]([C@H](O)[C@H](O)CBr)[C@H](O)CBr	nt	3.5	nt	nt
Cc1cc(N2CC(C)OC(C)C2)n2cc(-c3ccccc3)nc2n1 (stereo unspecified)	34.2	-2.9	0.0	80.2*
SMILES	Mcl1 Noxa PPI	MCL1 BIM primary	Mcl-1 Bim block	Mcl1 Bid PPI
O=C1Nc2ccccc2/C1=N/N=C/c1ccc(-c2ccc([N+](=O)[O-])cc2)o1	79.8*	nt	10.0	88.6*
CC1CCCCN1C(=O)CN1C(=O)NC2(CCCCC2C)C1=O (stereo unspecified)	nt	8.3	nt	nt
COc1cccc(C2N=C(c3ccccc3C)NO2)c1OC (stereo unspecified)	nt	8.0	nt	nt
Cc1cccc2c3nc4ccccc4nc3n(C)c12	nt	40.4*	nt	nt
CCCCC1=CC2=C(c3ccco3)C(=O)C(C)(OC(=O)c3ccc(OC)cc3)C(=O)C2=CN1C1CC1 (stereo unspecified)	2.4	40.0*	nt	-143.5
CC1CN(C(=O)CSc2nnc(-c3cccs3)n2N)CC(C)O1 (stereo unspecified)	nt	-4.4	nt	nt
Cc1cccc(C(C)C)c1NC(=O)CN1C(=O)NC2(CCc3ccccc32)C1=O (stereo unspecified)	nt	-8.7	nt	nt
COc1ccc(-c2csc(Cc3nnc4n3CCCCC4)n2)cc1OC	62.5*	0.5	2.0	55.4*
Cc1ccc(NC(=O)CN2C(=O)S/C(=C/c3ccc(O)c([N+](=O)[O-])c3)C2=O)cc1C	72.6*	nt	-3.0	21.4
Cc1cc(O)ccc1Nc1nc2ccccc2nc1Nc1ccc(O)cc1C	67.5*	-9.3	0.0	9.0
COc1cccc(C(=O)NC(=S)Nc2ccc(N(C)C)cc2)c1	24.1	13.5	-6.0	-65.1
OCCN1CCN(CCCN2c3ccccc3Sc3ccc(Cl)cc32)CC1	34.9	6.5	-1.0	-13.4
CCC1(c2ccccc2)NC(=O)N(CC(=O)N2CC(=O)Nc3ccccc32)C1=O (stereo unspecified)	nt	1.7	nt	nt
